# ± gives the standard deviation of the averaged measurements. Whole data set: some 25,000 sequences, median “ln(normalized median fluorescence intensity)” near 7.9, cut for the highest 2% near 11. The sample holds the highest values, similar sequences and a random draw of the others, so the mix is not that of the screen.
# Test system: PfAP2-I AP2 domain 3 (GST-tagged)
# Experiment: gcPBM binding intensity (ln(normalized median fluorescence intensity)); higher = stronger DNA binding
# Method in brief: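 Plasmodium falciparum DNA-binding domains carrying a GST tag were expressed in E. coli and applied for 1 h, at about 25 μg on average, to an Agilent 4 × 180k array. The array held primer-extended double-stranded 36-bp intergenic genomic probes together with negative controls, and binding took place in 1× PBS with 1% milk, 0.2 mg/ml BSA, 0.5% salmon testes DNA and 0.03% Triton X-100. An Alexa488 anti-GST antibody detected bound protein, and the array was scanned at 488 nm. Binding intensity is taken as the highest Masliner-normalised natural-log median intensity across replicate spots of either probe orientation.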
row,Sequence,gcPBM binding intensity (ln)
1,AATTAATGGCTAAAGGTGCACAATATATATATTACA,11.3 ± 0.19
2,ATAGGCACTTTTTGCACACGTATGAATAACAAAATA [CACACA_site5069],9.54 ± 0.13
3,TTAATTTATTTATGCACACATATATAATTACCCATA [CACACA_site682],10.2 ± 0.67
4,TCTTTTTTCATATTTTCACACATGTCTTTATATTTA [CACACA_site6025],8.28 ± 0.65
5,AAAAAAAAAAGAAACACACACATATAGATTTATAAC [CACACA_site6927],7.69 ± 0.69
6,TAAAATATTTCAAAGGTGCAATGATAATTTAAGACG [GTGCAC_site9609],10.6 ± 0.54
7,TTTAATTTATATTTTGTGCACATCTTATTATATATA [GTGCAC_site9630],10.5 ± 0.21
8,TAAATTAAAAAACATAAACTATTGGAAACGCATTGA [CACACA_negctrl_site935],7.57 ± 0.64
9,ATACCTATTTGATGAGTGCATTATCCAATATATGTA,11.3 ± 0.65
10,ACAAAAATAAGCAAATGTACATATGTATAATATATT [XGTACX_site2492],7.77 ± 0.58
11,ATTTTATATACAAAATGTACATATTTATTATATATG [XGTACX_site6732],7.74 ± 0.5
12,TAATAATTATTGCACGCACACAAAAACCTATAGATT [CACACA_site2931],11 ± 0.67
13,AATTGTTCTATGATTTGTACACACTTTTTTTTAAAA [XGTACX_site5984],8.15 ± 0.52
14,TCCTTTTTACTACTAGTGCATTATTTACAAGGTCCG [GTGCAC_site9441],11.4 ± 0.68
15,TAAAATAATTTATGCATACACACATATATATATATA [CACACA_site4021],9.49 ± 0.26
16,AAGTAATTTGTTGACACACACACACGCATACCTATA [CACACA_site7140],8.07 ± 0.65
17,ACAGAATATTTAATTCAACACACATACATATTTATT [CACACA_site8734],7.61 ± 0.52
18,TAAATAATTTATAAGTGTACTATTATTGCACGAATA [XGTACX_site7715],11.1 ± 0.57
19,ATAATAATAAAATATATATACAAAGGTGAAATTATA [TGCATGCA_negctrl_site197],7.96 ± 0.58

row,Sequence,gcPBM binding intensity (ln)
1,TTCTTTATTTTTTCTACACACATTAGATATTCAAAG [CACACA_site7624],8.02 ± 0.53
2,TTTATATTTATGTAGGTGCATTTGTTTACAACATAT [GTGCAC_site9511],10.8 ± 0.71
3,ATATAAAATATGAGTAGTACATATTTTCTCATCTTA [XGTACX_site8595],7.55 ± 0.38
4,AATAAATATAAAAATGCACACACACTAATAAAAAAA [CACACA_site8201],8.67 ± 0.52
5,TATGAATGGTTAAGTACACACATATTAATATAGGTA [CACACA_site7606],7.79 ± 0.49
6,TTGTTCATTATGCACAGTACATAAAAAGTAAAAAAA [XGTACX_site2403],10 ± 0.65
7,TAATTATAATAATAACGTACATATATAAAATGGTGA [XGTACX_site8434],8.04 ± 0.34
8,TAATATAATATATGCACACAAATATGTATATATGTG [CACACA_site2134],8.895 ± 0.049
9,AATATAAATAAAAACACACACAATGGTACATATATA [CACACA_site3671],7.84 ± 0.54
10,AGAAAAAAAAAAAAAAAAAAAAAATTGAATATATAT [TGCATGCA_negctrl_site55],7.67 ± 0.81
11,AAAATTATCGTTATATGTACGCATCTTAATACGTAT [XGTACX_site4063],7.79 ± 0.4
12,TTAAAAAACTATAATACACACCAAAAATATGCACAT [CACACA_site7079],9.44 ± 0.7
13,TTATATATATATATATATATATATATATATATAAAT [GTGCAC_negctrl_site126],8.41 ± 0.23
14,TATGTTGTTTATTTAGTGCATATTTAAATATTATAA [GTGCAC_site9601],10.16 ± 0.078
15,TTTTTTTAATAGTGTGCACACAATATACAGAAAAAA [CACACA_site8399],10.1 ± 0.11
16,TTTTTTTTTTTTTTGTGTACATATAATGCACATTAT [XGTACX_site6505],11.1 ± 0.93
17,TTTTGTTACTTTTATGTGCACTTATAAAACGAACTA [GTGCAC_site9551],11.3 ± 0.085
18,TTTTTTAAAAGATAATATTTTATTAATGTATTCTCA [GTGCAC_negctrl_site598],7.2 ± 0.55
19,ATTATATACAAATAAAGTACATAAACAAATTCAGAA [XGTACX_site1187],7.77 ± 0.47

row,Sequence,gcPBM binding intensity (ln)
1,TTTAATTTGATAGACACATGCACACGTGCAATACTT [TGCATGCA_site777],10.95 ± 0.021
2,ATGTCTATAATAAGAACACACATATATTTAATTTAA [CACACA_site7394],7.64 ± 0.44
3,ATTAATGATTTTTGTTGTACATTATTAATTTACATT [XGTACX_site544],7.83 ± 0.46
4,AATATATATAAAAAAGTGCATTAGGATAACCATATA [GTGCAC_site9590],11.2 ± 0.57
5,GTGCATAAATCATACACACACACATATATATATATA [CACACA_site2423],10.4 ± 0.67
6,TTATTCATATTATCATGTACTTATATATATTGTCAT [XGTACX_site2231],7.72 ± 0.55
7,ACAATATGCAAAAAGTGTACACATTCATTTATATAA [XGTACX_site1061],8.34 ± 0.32
8,TATATACGCAAACACACACACACATACACCCACATA [CACACA_site1724],8.09 ± 0.31
9,ATTAAAAAAAAAAGTATACACACTTCTTAATGTCAA [CACACA_site1244],7.39 ± 0.47
10,ATATTATTATAAACTTCACACATTTTATGGGTTTTT [CACACA_site4631],7.49 ± 0.61
11,AAATGAAATAAAATCATATATTTATAATTATTATAA [TGCATGCA_negctrl_site612],7.27 ± 0.41
12,ACTATTAAGAATAAAGAAATATGTAATTGTATTTAA [CACACA_negctrl_site516],7.43 ± 0.59
13,TGAATATTCATATGCACACAAATTAATATACATAAT [CACACA_site442],8.675 ± 0.021
14,ATATTGAAATTAAAAAAATATATGAACAAATGATGA [CACACA_negctrl_site602],7.69 ± 0.59
15,TTTTGTACAAAAATAATGCACACTATATCAAGTTTT [CACACA_site3595],11 ± 0.51
16,ATACTAACATTTTTTTGTACATATAACTATAAAATA [XGTACX_site1033],8.09 ± 0.47
17,TTTATCATGAACAGAAGTACATTTATATCAATGTCT [XGTACX_site6470],7.5 ± 0.47
18,TTTTCTCTAAAAAGGTGTACAACTAATAATGCACTG [XGTACX_site6074],11.4 ± 0.31
19,GGTGCACCCATATACACACACAAATACAATGATAAA [CACACA_site1132],9.99 ± 0.56
